The list is not random: actives were taken first. Their share in the collection is about 21%.
Sm TGR inh – S. mansoni TGR enzyme inhibition; Q962Y6; purified TGR, DTNB reduction, TNB absorbance 405 nm; Potency, µM (top dose mostly 114 µM), for inactives: at the highest dose activity change, negative = inhibition, most hits filed as inhibitors; actives 3% (n = 360,000); also: potency is read from the fitted curve at half-maximal effect; % is scaled to controls: 0 for no effect and ±100 for the full control effect; nearly all actives have a fitted effect of over 60% in size
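Kinetic colorimetric format: TGR-catalysed, NADPH-driven DTNB reduction monitored via TNB absorbance. Enzyme dispensed at 20 nM; compound exposure 15 min at room temperature before reaction start.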
Shiga inhibitor – Shiga toxin inhibition | Vero cells, Shiga toxin protein synthesis inhibition reporter | inhibition, % at 38.7 µM | actives 9.2% (n = 290,000) | AID 2315; in the data active = inhibition mostly above about 28%, no sharp cut-off; inactive = mostly below about 43%; also: 0% is about no effect
CHX counter – affects cycloheximide protein synthesis inhibition readout, counter-screen; cell reporter, cycloheximide protein synthesis inhibition counterscreen; max response, %; actives 12% (n = 300,000); AID 2314; in the data active = max response mostly above about 13%, no sharp cut-off; inactive = mostly below about 14%; also: read at 38.3 µM for the half of the compounds with a filed dose; 0% is about no effect
Pf growth 96h – P. falciparum growth inhibition at 96 hour, primary screen for plastid delayed-death inhibitors; Potency, µM (series often up to 28.7 µM), inactives show at the highest dose activity change, negative = inhibition, usual class: inhibitors; AID 504834; P. falciparum luciferase reporter growth, 96 h; actives 6.9% (n = 320,000); also: potency is read from the fitted curve at half-maximal effect; % is scaled to controls: 0 for no effect and ±100 for the full control effect
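Cell-based qHTS: luciferase-tagged P. falciparum in erythrocytes (2% hematocrit, 0.05% parasitemia final) incubated with compounds for 96 hours, 37 C, 5% CO2; luciferase detection reagent then added and luminescence measured.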
NS1 function inh – inhibitors of influenza NS1 protein function; Potency, µM (top dose mostly 46.1 µM), without a hit: at the top dose activity, positive = more growth; actives 0.4% (n = 270,000); AID 2326; calls by dose curve; also: potency is read from the fitted curve at half-maximal effect; actives are rising curves; nearly all actives have a fitted effect of over 50% in size
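OD600 was taken as the measure of yeast growth restored by compound in an NS1-expressing S. cerevisiae strain. Cells had been washed out of glucose medium and diluted 1:100 into galactose -URA medium, pH 6.0.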
Pf growth 48h – P. falciparum growth inhibition at 48 hours (one generation) | P. falciparum luciferase growth in erythrocytes, 48 h | Potency, µM (series often up to 28.7 µM), for inactives: top-dose activity change, negative = inhibition, hits mostly inhibitors | actives 5.9% (n = 310,000); also: potency is read from the fitted curve at half-maximal effect; % is scaled to controls: 0 for no effect and ±100 for the full control effect
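Read-out is firefly luciferase luminescence from an integrated reporter in P. falciparum, so falling signal marks reduced parasite growth. Infected erythrocytes were at 2% hematocrit and 0.1% parasitemia (final) in Albumax-supplemented RPMI 1640.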
Starred values were filed as active, the others as inactive. Unless noted, calls follow the shape of the dose curve; as a rule, active = well fitted curve in the direction sought with a large enough effect; inconclusive = small, poorly fitted or top-dose-only effect, or another doubt; inactive = no such curve, though single readings can be large; an effect the other way counts as inactive or inconclusive.

`COc1ccc(-c2nnc(NC(=O)c3ccc(F)cc3)o2)cc1` gave Sm TGR inh -5%, Shiga inhibitor 21, CHX counter -4, Pf growth 96h inconclusive, NS1 function inh -29% and Pf growth 48h inconclusive.
CCC(=O)N1CCc2cc(S(=O)(=O)CCC(=O)NC3CCCCC3)ccc21 was read as Sm TGR inh 8%, Shiga inhibitor 16, CHX counter -3, Pf growth 96h 2.6µM*, NS1 function inh 5% and Pf growth 48h -7%.
For C/C(CC(=O)Nc1ccccn1)=N\NC(=O)C(=O)Nc1cccc(C)c1 the results were Sm TGR inh 26%, Shiga inhibitor 15, CHX counter -1, Pf growth 96h inconclusive, NS1 function inh -28% and Pf growth 48h 72%.
For c1ccc(-c2nc(NCc3ccco3)c3ccccc3n2)nc1 the results were Sm TGR inh -23%, Shiga inhibitor -1, CHX counter 9, Pf growth 96h 2.9µM*, NS1 function inh -85% and Pf growth 48h 2.6µM*.
O=C(Cn1ncc(Cl)c(Cl)c1=O)NC1CCCCC1 was read as Sm TGR inh 25µM*, Pf growth 96h inconclusive and Pf growth 48h -24%.
`CCn1c(=O)cc(SCC(=O)N2CCN(C(=O)c3ccco3)CC2)c2ccccc21` gave Sm TGR inh 4%, Shiga inhibitor 16, CHX counter 5, Pf growth 96h 5.9µM*, NS1 function inh -4% and Pf growth 48h -14%.
Screening COc1cccc(C(=O)NC2CCN(CC(=O)Nc3c(C)cc(C)cc3C)CC2)c1 returned Sm TGR inh 12%, Shiga inhibitor -5, CHX counter 2, Pf growth 96h 33%, NS1 function inh 5% and Pf growth 48h inconclusive.
C/C(=N/OC(=O)c1ccc(C)cc1)C(=O)c1ccc(Br)cc1 was read as Sm TGR inh 4%, Shiga inhibitor -12, CHX counter 1, Pf growth 96h 0%, NS1 function inh -63% and Pf growth 48h 37%.
Screening CC1(C)C2CCC1(CS(=O)(=O)N1CCN(c3ccc(F)cc3)CC1)C(=O)C2 (stereo not drawn) returned Sm TGR inh -11%, Shiga inhibitor -3, CHX counter -3, Pf growth 96h -52%, NS1 function inh 7% and Pf growth 48h -17%.
For COc1ccc(-c2c3c(=O)n(C)c(=O)n(C)c3c3c(-c4cccc(C)c4)nc4ccccc4n23)cc1 the results were Sm TGR inh 1%.
COCCn1c(C)cc(O)c(C(c2ccccc2)N2CCN(C)CC2)c1=O (stereo not drawn) was read as Sm TGR inh 6.3µM*.
Screening O=C(NCC(c1cccnc1)N1CCOCC1)c1ccc2c(c1)OCO2 (stereo not drawn) returned Sm TGR inh -5%, Shiga inhibitor 32, CHX counter 10, Pf growth 96h 35%, NS1 function inh 0% and Pf growth 48h 3%.
Screening CCCc1nc2ccc([N+](=O)[O-])cc2[nH]1 returned Shiga inhibitor -7, CHX counter 11, Pf growth 96h 10µM*, NS1 function inh -4% and Pf growth 48h 14%.
Screening Nc1c(C(=O)Nc2ccccc2)sc2nc3c(c(-c4ccco4)c12)CCC3 returned Sm TGR inh 1%, Shiga inhibitor 48*, CHX counter 19*, Pf growth 96h inconclusive, NS1 function inh 26% and Pf growth 48h inconclusive.
Screening O=C(CN(CC1CCCO1)S(=O)(=O)c1ccc(S(=O)(=O)NCC2CCCO2)cc1)Nc1ccccc1 (stereo not drawn) returned Sm TGR inh 9%, Shiga inhibitor -8, CHX counter 11, Pf growth 96h -13%, NS1 function inh -9% and Pf growth 48h -15%.
`COc1ccc(OCCNC(=O)c2ccc(C)cc2)cc1` gave Sm TGR inh 20%, Shiga inhibitor 56*, CHX counter 29*, Pf growth 96h 2.9µM*, NS1 function inh -2% and Pf growth 48h -10%.
CN1CCN(C(=O)c2cc3ccccc3oc2=O)CC1 was read as Sm TGR inh 15%, Shiga inhibitor -6, CHX counter 13*, Pf growth 96h inconclusive, NS1 function inh 2% and Pf growth 48h 4%.
`Cc1cn(-c2ccc(Br)cc2)[nH]c1=O` gave Sm TGR inh 8%, Shiga inhibitor 64*, CHX counter 39*, NS1 function inh -3% and Pf growth 48h 60%.
`Cc1ccc(-c2csc(=Nc3ccccc3)n2Cc2ccc3c(c2)OCO3)cc1` gave Sm TGR inh -10%.

Screening data deposited in PubChem BioAssay by National Center for Advancing Translational Sciences (NCATS).
